Screens: PubChem, National Center for Advancing Translational Sciences (NCATS)
Rows were chosen to be rich in hits. Some 11% of all compounds tested hit in one or more screens of this group.
Coupling enz: qHTS Assay for Inhibitors of Fructose-1,6-bisphosphate Aldolase from Giardia Lamblia: Coupling assay counterscreen; coupling enzyme system counterscreen, AmpLite Red fluorescence; activity change, negative = inhibition, % at 58.2 µM, hits read low; actives 0.67% (n = 290,000); AID 2472, 2010; in the data active = activity change below about -30%
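Coupling enzymes only (glyceraldehyde-3-phosphate) + compound, at 57.5 uM final, 10 min RT; add substrate/coupling/AmpLite Red mix, 20 min RT; fluorescence ex 525/em 598 nm. Actives flag coupling-system interference.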
Tau fluor counter: Counterscreen qHTS for Inhibitors of Tau Fibril Formation, Fluorescence Polarization | tau K18 P301L Alexa594 fluorescence, heparin fibrillization | Potency, µM (titrated, usually from 57.7 µM), for inactives: at the top dose activity change, negative = decrease | actives 0.93% (n = 280,000) | AID 1463, 2008; note: potency is the fitted concentration of half-maximal effect; nearly all actives have a fitted effect of over 55% in size
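Human tau K18 P301L (15 uM unlabeled, 0.24 uM Alexa 594-labeled) in 100 mM sodium acetate pH 7 with 20 uM heparin, 6 hr at 37 C. ThT 30 uM added, 1 hr ambient; Alexa 594 FP and total fluorescence read at 555/632 nm.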
Tau ThT inhib: qHTS for Inhibitors of Tau Fibril Formation, Thioflavin T Binding. recombinant tau K18 P301L (four-repeat tau fragment), heparin-induced fibrillization, ThT fluorescence. actives 2.1% (n = 270,000). Potency, µM (top dose mostly 57.4 µM), inactives show top-dose activity, negative = inhibition, actives largely listed as inhibitors; note: potency is the fitted concentration of half-maximal effect; nearly all actives have a fitted effect of over 55% in size
Target sequence (P10636 561-689 P618L limits assumed): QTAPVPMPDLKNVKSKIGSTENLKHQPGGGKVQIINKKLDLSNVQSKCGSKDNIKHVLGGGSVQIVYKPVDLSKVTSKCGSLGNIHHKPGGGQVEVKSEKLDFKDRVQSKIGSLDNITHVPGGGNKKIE
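Heparin-induced fibrillization of the P301L-mutant K18 repeat-domain fragment of human tau was followed by ThT binding in quantitative high-throughput format.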
Sfp PPTase inh: qHTS Assay for Inhibitors of Bacillus subtilis Sfp phosphopantetheinyl transferase (PPTase) | actives 3.5% (n = 310,000) | 4'-phosphopantetheinyl transferase ffp (Bacillus subtilis), Q9F4F7 | Biochemical Sfp PPTase activity, qHTS | Potency, µM, inactives show largest response in the series, negative = inhibition, usual class: inhibitors | AID 1490, 2009;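 note: the enzyme is Sfp with the accession as filed and its product quenches rhodamine fluorescence; potency is the fitted concentration of half-maximal effect; 0% = enzyme reaction without inhibitor and -100% = no enzyme wells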
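Compounds were incubated with enzyme (final 15 nM) for 15 min at room temperature before substrate addition started the reaction. Fluorescence at 525 nm excitation, 598 nm emission was recorded immediately and after 30 minutes.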
G9a block: qHTS Assay for Inhibitors of Histone Lysine Methyltransferase G9a; Histone-lysine N-methyltransferase EHMT2 (Homo sapiens), Q96KQ7; G9a H3K9 monomethylation, AlphaScreen, 2 h; Potency, µM (titrated, usually from 102 µM), inactives show at the top dose activity, negative = inhibition, actives largely listed as inhibitors; actives 8.8% (n = 350,000); AID 504332, 2011; note: potency is the fitted concentration of half-maximal effect; nearly all actives have a fitted effect of over 75% in size
Target sequence (Q96KQ7 913-1193 limits assumed): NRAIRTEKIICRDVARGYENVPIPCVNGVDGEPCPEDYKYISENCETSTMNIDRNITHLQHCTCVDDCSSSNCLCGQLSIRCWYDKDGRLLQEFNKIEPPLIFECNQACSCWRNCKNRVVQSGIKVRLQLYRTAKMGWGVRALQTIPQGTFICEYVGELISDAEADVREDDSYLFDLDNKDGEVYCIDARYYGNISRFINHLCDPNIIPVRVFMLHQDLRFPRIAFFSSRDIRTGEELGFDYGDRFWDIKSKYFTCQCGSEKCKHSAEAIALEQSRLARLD
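AlphaScreen read-out: biotin-H3K9 peptide (500 nM) methylation by 20 nM enzyme with 20 uM SAM, 2 h at room temperature after 15 min compound preincubation; anti-monomethyl H3K9 antibody plus donor/acceptor beads, 10 min dark.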
Tau FP inhib: qHTS for Inhibitors of Tau Fibril Formation, Fluorescence Polarization | K18 P301L tau heparin fibrillization, Alexa594 FP, 6 h | Potency, µM (titrated, usually from 57.7 µM), for the others: top-dose activity, negative = inhibition, actives largely listed as inhibitors | actives 0.39% (n = 280,000) | AID 1468, 2008; note: potency is the fitted concentration of half-maximal effect; nearly all actives have a fitted effect of over 55% in size
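FP of Alexa 594-tau after heparin (20 uM) induction. Substrate: human K18 P301L, 15 uM unlabeled, 0.24 uM labeled. Buffer 100 mM sodium acetate pH 7. 6 hr, 37 C.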
Active calls of the source: *; ? = inconclusive; · = no result shown; ! = a repeat was not active; [ ] = remark or other dose. Unless noted, calls come from the whole dose curve; as a rule, active = well fitted curve in the direction sought with a large enough effect; inconclusive = small, poorly fitted or top-dose-only effect, or another doubt; inactive = no such curve, though single readings can be large; an effect the other way counts as inactive or inconclusive. Unless noted, % is set by controls: 0 for no effect and ±100 for the full control effect.

SMILES	Coupling enz	Tau fluor counter	Tau ThT inhib	Sfp PPTase inh	G9a block	Tau FP inhib
O=C(CN1C(=O)NC2(CCOc3ccccc32)C1=O)c1ccc[nH]1 (stereo unspecified)	·	·	·	·	5%[2.33 µM]	·
O=C(Cn1ncc2c([nH]c3ccccc32)c1=O)N1CCc2ccccc2C1	-1	·	·	21%	0%[59 µM]	·
CCOc1ccccc1CNC(=O)CCCN1C(=O)c2cccnc2Oc2ccc(Cl)cc21	·	-5%	-1%	·	-2%[59 µM]	9%
COc1ccc(Cc2nnc(N/N=C(\C)c3ccccc3)[nH]c2=O)cc1OC	0	-9%	-12%	-18%	·	3%
Cn1c(=O)c2ccccc2n(CC(=O)NCCC2=CCCCC2)c1=O	-2	·	·	-10%	28µM*	·
Cn1c(=O)c2sccc2n(CC(=O)NCCC2=CCCCC2)c1=O	0	·	·	5%	11%	·
COc1nc(Oc2ccc(=O)n(-c3ccccc3)n2)nc(N(C)C)n1	·	4%	0%	·	?	-10%
CCOC(=O)C(Nc1ccc2ccccc2c1)C(=O)OCC	3	-2%	0%	-1%	2µM*	-4%
NC(=O)[C@@H]1CCCNc2c(F)cc([N+](=O)[O-])cc2C(=O)N[C@@H](CCC(=O)O)C(=O)N[C@@H](CO)C(=O)N1	-3	-7%	-8%	6%	79µM*	2%
C=CCOc1ccc(CNn2cn[nH]c2=S)cc1OC	5	-6%	-14%	-15%	3.2µM*	-4%
CCn1c(-c2cc3ccccc3cc2O)n[nH]c1=S	-6	-20%	?	-1%	?	1%
CCOC(=O)/C(C#N)=C/C=C1\C=Cc2ccccc2N1CC	-8	-30%	1.6µM*	?	·	-10%
O=C(Cc1cccs1)N/N=C/C=C/c1ccco1	-9	?	25µM*	?	40µM*	?
CO[C@]12C(COC(N)=O)C3=C(C(=O)C(C)=C(N)C3=O)N1CC1NC12 (stereo partly specified)	-40*	-14%	-21%	-6%	-45%[2.33 µM]	-9%
CC(/C=N/n1c(-c2ccccn2)n[nH]c1=S)=C\c1ccccc1	2	-25%	?	2%	1.6µM*	3%
CCN1C(=O)CSC1=Nc1ccccc1Cl	-1	·	·	20%	25%[59 µM]	·
C=CCn1c(=O)/c(=C/c2ccc(C)o2)s/c1=C(/C#N)C(=O)c1ccccc1	-21	?	?	?	?	-5%
COc1cccc(CS(=O)(=O)c2nnnn2CC(C)C)c1	1	3%	2%	3%	·	7%
NS(=O)(=O)c1ccc(CCNC(=O)CNS(=O)(=O)c2cccc(Br)c2)cc1	0	6%	12%	-14%	-3%[59 µM]	-3%
Cc1ccc(-c2n[nH]c(=S)n2/N=C\c2ccco2)cc1	3	-7%	-9%	?	0.89µM*	3%
N#Cc1c(C(F)(F)F)cc(-c2cccs2)nc1SCc1ccc(Cl)nc1	-2	-13%	-7%	22µM*	9%[0.0925 µM]	-5%
COc1cccc(C2Nc3ccc4ccccc4c3C3=C2C(=O)CCC3)c1O (stereo unspecified)	0	·	·	4%	-18%	·
CCc1cccc(NC(=S)N(CCOC)C(C)c2ccco2)c1 (stereo unspecified)	-21	9%	11%	56µM*	12%[12.7 µM]	4%
COc1c2ccoc2c(OC(C)=O)c2oc(C)cc(=O)c12	0	·	·	13%	6%	·
Cn1cc(Br)c(C(=O)NNC(=O)c2cccc(Br)c2)n1	3	5%	4%	-4%	·	12%
SMILES	Coupling enz	Tau fluor counter	Tau ThT inhib	Sfp PPTase inh	G9a block	Tau FP inhib
O=S(=O)(CCc1ccncc1)c1ccc(Cl)cc1	-1	·	·	3%	35µM*	·
Cc1cnc(C(=O)OCC(=O)Nc2oc(-c3ccccc3)c(-c3ccccc3)c2C#N)cn1	10	?	?	17%	50µM*	4%
O=C(Nc1nccs1)c1cnccn1	-1	1%	-5%	?	6.3µM*	4%
CCc1ccc(NC(=O)CSc2nccn2-c2cccc(C)c2C)cc1	·	-22%	?	·	16µM*	-6%
Cc1onc(-c2ccccc2)c1C(=O)N(Cc1ccco1)Cc1cccs1	-35*	-3%	-12%	40µM*	?	8%
CCCCNc1nc(Oc2ccc(=O)n(-c3ccccc3)n2)nc(N(CC)CC)n1	·	-11%	-14%	·	-32%[59 µM]	6%
O=C(CSc1ccc(-c2ccco2)nn1)Nc1ccc(F)cc1	·	·	·	28µM*	·	·
Cc1cc(C)c2c(c1)-c1c(ssc1=S)C(C)(C)N2C(=O)CSc1nncn1C	2	-6%	?	50µM*	5µM*	6%
CC(CN1c2ccccc2Sc2ccccc21)N(C)C (stereo unspecified)	0	?	?	50µM*!	15µM*!	11%
O=C1/C(=C/c2ccccc2)SC(=S)N1N1C(=O)C2CC2C1=O (stereo unspecified)	2	-21%	?	-16%	25µM*	-15%
Cc1ccc(S(=O)(=O)Nc2cc(C(=O)NCCN(C)C)ccc2N2CCCC2)cc1	0	·	·	-9%	?	·
CCOC(=O)CNC(c1ccccc1)c1cc(Br)ccc1NC(=O)CCN1CCOCC1 (stereo unspecified)	1	-4%	0%	16µM*	?	-1%
N[C@H](Cc1ccccc1)C(=O)O	·	-1%	3%	-15%	33%[59 µM]	-2%
COc1ccc(NC(=O)COC(=O)C2CCCCC2)c([N+](=O)[O-])c1	2	-29%	?	-9%	45µM*	10%
BrC(/C=N/N1CCN(Cc2ccccc2)CC1)=C/c1ccccc1	1	?	?	0%	?	-7%
O=C(c1cccc([N+](=O)[O-])c1)N1CCCC(C(=O)N2CCN(c3ccccc3)CC2)C1 (stereo unspecified)	-1	·	·	8%	28%	·
CC(=O)c1ccc(NC(=O)c2ccc(-c3ccc(Cl)cc3)o2)cc1	·	?	?	·	?	-12%
Brc1ccccc1/C=N/Nc1ccc2ccccc2n1	0	?	?	40µM*	-14%[59 µM]	8%
COc1ccc(S(=O)(=O)N(CCO)c2ccccc2CN(C)CC=Cc2ccc(Cl)cc2)cc1	-4	-22%	-17%	-3%	10%[59 µM]	-1%
CCCCNC(=S)NNC(=O)c1c(C)nc2ccccn12	0	3%	-3%	4%	?	0%
